Among all 5,500 compounds or so, about 2,000 (36%) were called active. Roughly 18% stayed inconclusive and do not appear here. No stated cut-off is given here; in the data, active means normalized growth mostly below about 0.91 (no sharp cut-off); inconclusive means no clear call, values can overlap the other calls; inactive means mostly above about 0.92. Some of the results follow.
Experiment: chemical genetic growth profiling, strain panel (AID 1159580);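 further: tested at 20 µM; growth read once vehicle control cultures reached saturation at 30 °C; 1 = growth at the plate median or of vehicle wells; lower values mean less growth of the strain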
Conditions: growth OD

Measured: normalized growth

Cn1nnnc1SCC1=C(C(=O)O)N2C(=O)C(NC(=O)C(O)c3ccccc3)C2SC1 (configuration not stated)
inactive: S. cerevisiae deletion strains, locus YJR075W, strain HOC1, hits give low values 1.01 | S. cerevisiae deletion strains, locus YKL009W, strain mrt4, hits give low values 1.01 | S. cerevisiae deletion strains, locus YKL068W, hits give low values 1.01 | S. cerevisiae deletion strains, locus YKL085W, strain MDH1 (second series), hits give low values 1.01 | S. cerevisiae deletion strains, locus YKL085W, strain MDH1, hits give low values 1.01 | S. cerevisiae deletion strains, locus YKL160W, strain elf1, hits give low values 0.95 | S. cerevisiae deletion strains, locus YKL190W, strain CNB1, hits give low values 1.02 | S. cerevisiae deletion strains, locus YKR001C, strain vps1, hits give low values 1 | S. cerevisiae deletion strains, locus YKR026C, strain gcn3, hits give low values 0.974 | S. cerevisiae deletion strains, locus YKR091W, strain srl3, hits give low values 0.981 | S. cerevisiae deletion strains, locus YLL001W, strain dnm1, hits give low values 0.955 | S. cerevisiae deletion strains, locus YLL026W, hits give low values 0.989 | S. cerevisiae deletion strains, locus YLL041C, strain sdh2, hits give low values 0.968 | S. cerevisiae deletion strains, locus YLR027C, strain aat2, hits give low values 0.982 | S. cerevisiae deletion strains, locus YLR039C, strain RIC1, hits give low values 0.991 | S. cerevisiae deletion strains, locus YLR058C, strain SHM2, hits give low values 1.02 | S. cerevisiae deletion strains, locus YLR102C, strain apc9, hits give low values 1 | S. cerevisiae deletion strains, locus YLR113W, strain HOG1, hits give low values 0.938 | S. cerevisiae deletion strains, locus YLR221C, strain rsa3, hits give low values 0.98 | S. cerevisiae deletion strains, locus YLR258W, strain gsy2, hits give low values 0.981 | S. cerevisiae deletion strains, locus YLR262C, strain YPT6 (second series), hits give low values 0.973 | S. cerevisiae deletion strains, locus YLR262C, strain YPT6, hits give low values 1.1 | S. cerevisiae deletion strains, locus YLR268W, strain sec22, hits give low values 0.988 | S. cerevisiae deletion strains, locus YLR320W, strain mms22, hits give low values 0.952 | S. cerevisiae deletion strains, locus YLR330W, strain CHS5, hits give low values 1.01 | S. cerevisiae deletion strains, locus YLR342W, strain FKS1 (second series), hits give low values 1.02 | S. cerevisiae deletion strains, locus YLR342W, strain FKS1, hits give low values 0.972 | S. cerevisiae deletion strains, locus YLR357W, strain rsc2, hits give low values 0.952 | S. cerevisiae deletion strains, locus YLR370C, strain arc18, hits give low values 0.967 | S. cerevisiae deletion strains, locus YLR371W, strain rom2, hits give low values 0.999 | S. cerevisiae deletion strains, locus YLR384C, strain iki3, hits give low values 0.962 | S. cerevisiae deletion strains, locus YLR418C, strain cdc73, hits give low values 1 | S. cerevisiae deletion strains, locus YML016C, strain PPZ1, hits give low values 1.01 | S. cerevisiae deletion strains, locus YML032C, strain rad52, hits give low values 1 | S. cerevisiae deletion strains, locus YML120C, strain ndi1, hits give low values 0.964 | S. cerevisiae deletion strains, locus YML124C, strain tub3, hits give low values 1.01 | S. cerevisiae deletion strains, locus YMR058W, strain fet3, hits give low values 0.966 | S. cerevisiae deletion strains, locus YMR078C, strain ctf18, hits give low values 1 | S. cerevisiae deletion strains, locus YMR125W, strain sto1, hits give low values 0.973 | S. cerevisiae deletion strains, locus YMR129W, hits give low values 0.981 | S. cerevisiae deletion strains, locus YMR205C, strain PFK2, hits give low values 0.959 | S. cerevisiae deletion strains, locus YMR223W, strain ubp8, hits give low values 1.01 | S. cerevisiae deletion strains, locus YMR231W, strain pep5, hits give low values 0.971 | S. cerevisiae deletion strains, locus YMR263W, strain SAP30, hits give low values 1.03 | S. cerevisiae deletion strains, locus YMR307W, strain GAS1, hits give low values 0.993 | S. cerevisiae deletion strains, locus YNL067W, strain RPL9B, hits give low values 1.03 | S. cerevisiae deletion strains, locus YNL071W, strain lat1, hits give low values 0.978 | S. cerevisiae deletion strains, locus YNL128W, strain TEP1, hits give low values 1.03 | S. cerevisiae deletion strains, locus YNL153C, strain GIM3, hits give low values 1.03 | S. cerevisiae deletion strains, locus YNL183C, strain NPR1, hits give low values 0.926 | S. cerevisiae deletion strains, locus YNL209W, strain ssb2, hits give low values 0.982 | S. cerevisiae deletion strains, locus YNL233W, strain BNI4, hits give low values 1.02 | S. cerevisiae deletion strains, locus YNL248C, strain rpa49, hits give low values 0.968 | S. cerevisiae deletion strains, locus YNL250W, strain rad50, hits give low values 1.01 | S. cerevisiae deletion strains, locus YNL271C, strain bni1, hits give low values 1.01 | S. cerevisiae deletion strains, locus YNL298W, strain CLA4, hits give low values 1.01 | S. cerevisiae deletion strains, locus YNL307C, strain MCK1, hits give low values 1 | S. cerevisiae deletion strains, locus YNL322C, strain KRE1 (second series), hits give low values 0.97 | S. cerevisiae deletion strains, locus YNL322C, strain KRE1, hits give low values 1.02 | S. cerevisiae deletion strains, locus YNR049C, strain mso1, hits give low values 0.972 | S. cerevisiae deletion strains, locus YNR052C, strain pop2, hits give low values 0.997 | S. cerevisiae deletion strains, locus YOL006C, strain TOP1, hits give low values 1.05 | S. cerevisiae deletion strains, locus YOL012C, strain htz1 0.993 | S. cerevisiae deletion strains, locus YOL147C, strain pex11, hits give low values 0.999 | S. cerevisiae deletion strains, locus YOR001W, strain rrp6, hits give low values 0.967 | S. cerevisiae deletion strains, locus YOR061W, strain CKA2, hits give low values 1.02 | S. cerevisiae deletion strains, locus YOR069W, strain VPS5, hits give low values 1.01 | S. cerevisiae deletion strains, locus YOR070C, strain gyp1, hits give low values 0.979 | S. cerevisiae deletion strains, locus YOR080W, strain dia2, hits give low values 0.97 | S. cerevisiae deletion strains, locus YOR083W, strain WHI5, hits give low values 0.958 | S. cerevisiae deletion strains, locus YOR106W, strain vam3, hits give low values 0.945 | S. cerevisiae deletion strains, locus YOR136W, strain idh2, hits give low values 0.995 | S. cerevisiae deletion strains, locus YOR144C, strain elg1, hits give low values 1 | S. cerevisiae deletion strains, locus YOR184W, strain ser1, hits give low values 0.99 | S. cerevisiae deletion strains, locus YOR231W, strain MKK1, hits give low values 0.996 | S. cerevisiae deletion strains, locus YOR265W, strain rbl2, hits give low values 0.975 | S. cerevisiae deletion strains, locus YOR270C, strain vph1, hits give low values 0.974 | S. cerevisiae deletion strains, locus YOR290C, strain snf2, hits give low values 0.924 | S. cerevisiae deletion strains, locus YOR316C, strain cot1, hits give low values 0.996 | S. cerevisiae deletion strains, locus YPL051W, strain arl3, hits give low values 0.964 | S. cerevisiae deletion strains, locus YPL055C, strain LGE1, hits give low values 1.07 | S. cerevisiae deletion strains, locus YPL078C, strain atp4, hits give low values 0.968 | S. cerevisiae deletion strains, locus YPL106C, strain sse1, hits give low values 0.958 | S. cerevisiae deletion strains, locus YPL240C, strain hsp82, hits give low values 0.991 | S. cerevisiae deletion strains, locus YPL241C, strain CIN2, hits give low values 1.01 | S. cerevisiae deletion strains, locus YPL256C, strain CLN2, hits give low values 0.987 | S. cerevisiae deletion strains, locus YPR119W, strain clb2, hits give low values 0.991 | S. cerevisiae deletion strains, locus YPR141C, strain kar3, hits give low values 1 | S. cerevisiae deletion strains, locus YPR163C, strain tif3, hits give low values 0.994 | S. cerevisiae deletion strains, locus YPR167C, strain met16, hits give low values 1.01 | S. cerevisiae deletion strains, strain wtn01, hits give low values 1 | S. cerevisiae strains, strain wild type, hits give low values 1.02

— PubChem BioAssay AID1159580 (chemical genetic matrix, 2015)
